Methyltransferases – Primary Screen for Target Class Profiling of Small Molecule Inhibitors of Methyltransferases | purified enzyme, MTase-Glo SAH luminescence; active compounds read low | calls only at 40 µM | 3.9% of 25,000 active | AID 1745853, 2022; call rule not given here
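Each enzyme was reacted with SAM and its substrate, with compounds tested once at 40 uM; SAH formed was read by MTase-Glo luminescence.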
* marks the source's active call; other numbers are inactive results; i = inactive; + = active, no number; ! = not active in a repeat. The full list was thinned out, with hits kept by preference. On the % scale 0 is the no-effect control and ±100 the full control effect.

SMILES | Methyltransferases
Cc1cccc(Cn2nc3n(CCC(C)C)c(=O)c4ccc(C(=O)NC5CCCC5)cc4n3c2=O)c1 | i
O=C(NCCc1ccccc1)c1cc(-c2ccc(Cl)cc2)nc2n[nH]c(-c3ccccc3)c12 | i
C/C(=N\N=C(N)N)c1cc(NC(=O)CCCCCCCCC(=O)Nc2cc(/C(C)=N/N=C(N)N)cc(/C(C)=N/N=C(N)N)c2)cc(/C(C)=N/N=C(N)N)c1 | +
Cc1cc2c(cc3n2CC(C)(C(=O)NC2CCCCC2)N(Cc2ccco2)C3=O)o1 (stereo not drawn) | i
O=C(CCc1nnc2n(Cc3ccccc3)c(=O)c3ccccc3n12)N1CCN(c2cccc(Cl)c2)CC1 | i
CCOCCCNc1nc2c(S(=O)(=O)c3c(C)cc(C)cc3C)nnn2c2ccccc12 | i
CC(C)n1nc(Cc2cccc3ccccc23)c2c(N)ncnc21 | +
CCOc1ccc(C(=O)Cn2nc3n(C)c(=O)c4ccc(C(=O)NC(C)CC)cc4n3c2=O)cc1 (stereo not drawn) | i
CCCn1c(=O)c2ccc(C(=O)NC(C)CC)cc2n2c(SCC(=O)Nc3ccccc3C)nnc12 (stereo not drawn) | i
O=C(Cn1nc2n(CCc3ccccc3)c(=O)c3ccccc3n2c1=O)Nc1cccc(F)c1 | i
COc1ccc(NC(=O)Cn2c(=O)oc3cc(S(=O)(=O)N4CCCC4)ccc32)cc1 | i
Cn1nc2n(Cc3ccccc3)c(=O)c3ccc(C(=O)NC4CCCC4)cc3n2c1=O | i
Clc1ccc(C2Nc3ccc(Br)cc3C3C=CCC32)cc1 (stereo not drawn) | i
CCCS(=O)(=O)Nc1ccc(F)c(C(=O)c2c[nH]c3ncc(-c4ccc(Cl)cc4)cc23)c1F | +
COC(=O)c1cc2n(n1)CC(C)(C(=O)NC1CCCCCC1)N(c1ccc(F)cc1)C2=O (stereo not drawn) | i
O=C(Nc1ccc(Oc2cccnc2)cc1)C1CCN(CCCc2ccccc2)CC1 | i
CC(C)c1cc2n(n1)CC(C)(C(=O)NC1CCCCCC1)N(Cc1cccc(Cl)c1)C2=O (stereo not drawn) | i
Cc1cccc(N2CCN(C(=O)CCc3nnc4n(CC(C)C)c(=O)c5ccccc5n34)CC2)c1C | +
CCCn1cnc2cc(CNS(=O)(=O)c3ccc(F)cc3)ccc21 | i
CC1=CC(=O)C(=C(C)C)CC2C(C)(O)CCC12O (stereo not drawn) | +
C=CCn1c(=O)c2ccc(C(=O)NC(C)C)cc2n2c(=O)n(CC(=O)Nc3cccc(Cl)c3)nc12 | i
CCCNC(=O)NCCc1ncc(C)n1CC1CC1 | i
O=C1CN(Cc2cccc(Cl)c2)S(=O)(=O)c2ccccc2N1Cc1ccc(Cl)cc1 | i
CC1CCC(NC(=O)C2(C)Cn3c(cc4sccc43)C(=O)N2Cc2cccnc2)CC1 (stereo not drawn) | i
CCN1CCC[C@H]1CNC(=O)c1c(O)c(Cl)cc(Cl)c1OC | i
SMILES | Methyltransferases
COC(=O)C1=CO[C@@H](O[C@@H]2O[C@H](CO)[C@@H](O)[C@H](O)[C@H]2O)[C@H]2[C@@H]1CC(OC)O[C@@H]2C (stereo partly drawn) | +
Cc1cnc(C2CCOCC2)n1C1CCN(S(=O)(=O)c2ccc3c(c2)OCCO3)CC1 | i
CCc1ccc(NC(=O)Cn2nc3n(CC(C)C)c(=O)c4ccc(C(=O)NCC(C)C)cc4n3c2=O)cc1 | i
O=c1cc(-c2ccc(O)c(O)c2)oc2cc(O)cc(O)c12 | i
COc1cc(NC(=O)Cn2nc3n(Cc4ccc(C)cc4)c(=O)c4ccccc4n3c2=O)cc(OC)c1 | i
CCC1CCCCN1C(=O)Cn1c(=O)oc2cc(S(=O)(=O)N3CC(C)CC(C)C3)ccc21 (stereo not drawn) | i
CCc1ccccc1NS(=O)(=O)c1cc2c(cc1Cl)n(C)c(=O)n2C | i
CCCCN1C(=O)c2cc3c(OC)ccc(OC)c3n2CC1(C)C(=O)NC1CCC(C)CC1 (stereo not drawn) | i
C=C1C(O)CC2C(C(=O)O)=COC(O[C@@H]3O[C@H](COC(=O)c4ccc(O)cc4)[C@@H](O)[C@H](O)[C@H]3O)C12 (stereo partly drawn) | i
COc1ccccc1CN1C(=O)c2nc3ccccc3n2CC1(C)C(=O)NC1CCCCC1C (stereo not drawn) | i
Cc1noc2c(Nc3ccc(C(N)=O)cc3)cc(-c3ccsc3)nc12 | i
CCCCN1C(=O)c2cc(C(=O)Nc3cc(C)ccc3C)nn2CC1(C)C(=O)NC1CCCC1 (stereo not drawn) | i
CC1=NOC2(CCN(C(=O)c3ccccc3)C2)C1 (stereo not drawn) | i
CCOc1ccccc1CN1C(=O)c2nc3ccccc3n2CC1(C)C(=O)NC1CCCC1 (stereo not drawn) | i
O=c1c(-c2ccc(O)cc2)coc2cc(O)cc(O)c12 | i
COc1ccccc1CNC(=O)C1(C)Cn2c(cc3ccccc32)C(=O)N1Cc1ccco1 (stereo not drawn) | i
C=C1C(=O)O[C@@H]2/C=C(\C)C(=O)/C=C/[C@](C)(O)C[C@@H](OC(=O)C(C)C)[C@@H]12 | +
CC1(C(=O)NC2CCCCCC2)Cn2c(ccc2-c2ccco2)C(=O)N1CCCN1CCCCC1 (stereo not drawn) | i
CCCC1(CCC)CCC2(CCN(CCCN(CC)CC)C2)CC1 | +
Cc1ccc(Cn2c(=O)c3ccccc3n3c(=O)n(CC(=O)NCc4ccc(Cl)cc4)nc23)cc1 | i
C[C@]1(O)CC[C@@H]2C(C(=O)O)=CO[C@@H](O[C@@H]3O[C@H](COC(=O)c4ccc(O)cc4)[C@@H](O)[C@H](O)[C@H]3O)[C@@H]21 | i
CC1=CC(=O)CC(C)(C)C1CCC(C)OC1OC(COC(=O)c2cc(O)c(O)c(O)c2)C(O)C(O)C1O (stereo not drawn) | +
CN1C(=O)c2cc(C(=O)NCc3ccccc3Br)nn2CC1(C)C(=O)NC1CCCC1 (stereo not drawn) | i
COc1cc2ncnc(-n3nc(-c4ccccn4)nc3N)c2cc1OC | i
COc1ccc(OC)c2c1cc1n2CC(C)(C(=O)NC2CCCCCC2)N(CCC(C)C)C1=O (stereo not drawn) | i
SMILES | Methyltransferases
Cc1[nH]c2ccccc2c1CCNCc1ccc(/C=C/C(=O)NO)cc1 | +
CCCn1c(=O)c2ccc(C(=O)NCC(C)C)cc2n2c(SCC(=O)Nc3ccc(C)cc3)nnc12 | i
Cc1cccc(Cn2nc3n(Cc4ccccc4)c(=O)c4ccc(C(=O)NCC(C)C)cc4n3c2=O)c1 | i
C=CC(=O)Nc1cccc(Nc2nc(Nc3ccc(NC4CN(CCF)C4)cc3OC)ncc2C(F)(F)F)c1 | i
CN(C)c1nc(NC2CCC(NC(=O)c3ccc(F)c(F)c3)CC2)nc2ccccc12 (stereo not drawn) | +
O=C(CCc1nnc2n(Cc3ccccc3)c(=O)c3ccccc3n12)NCCc1ccc(Cl)cc1 | i
COc1cc(C(=O)OC[C@H]2O[C@@H](OC(C)(C)C(=O)O)[C@H](O)[C@@H](O)[C@@H]2O)cc(OC)c1O | i
CC1=CC(=O)CC(C)(C)C1/C=C/C(C)OC1OC(COC2OCC(O)C(O)C2O)C(O)C(O)C1O (stereo not drawn) | i
CCOc1ccc(CN2C(=O)c3cc(-c4ccc(OC)cc4)nn3CC2(C)C(=O)NCc2ccccc2)cc1 (stereo not drawn) | i

High-throughput results (PubChem)
